# Measurements taken from PubChem BioAssay (NCATS).
# Values joined by “and” are separate entries in the source; they are usually repeats but may differ in a detail not shown here. Equal entries are not always repeated. Inconclusive results are not listed. The source holds several records for some structures; these can differ, active in one and inactive in another. Active and inactive are the calls of the source. The call rests on the fitted dose curve; in most records, active means well fitted activation curve with a large enough effect in the signal ratio; inconclusive means small, poorly fitted or top-dose-only effect, or effect the other way, or a change in a side signal; inactive means flat fitted curve, though single readings scatter; the % refers to the signal ratio.
# Assay: qHTS assay for small molecule agonists of the antioxidant response element (ARE) signaling pathway (AID 651741); on activation: % of control where 0% means no effect
# Conditions: HepG2 ARE-bla reporter, beta-lactamase FRET ratio, 16 h; series mostly up to 96 µM; activation: at the top concentration
# From the text: National Center for Advancing Translational Sciences [NCATS]
# NIH Chemical Genomics Center [NCGC]
# U.S. Environmental Protection Agency [EPA]
# National Institutes of Environmental Health Sciences [NIEHS]
# National Toxicology Program [NTP]
# Oxidative stress has been implicated in the pathogenesis of a variety of diseases ranging from cancer to neurodegeneration. The antioxidant response element (ARE) signaling pathway plays an important role in the amelioration of oxidative stress. The CellSensor ARE-bla HepG2 cell line (Invitrogen) can be used for analyzing the Nrf2/antioxidant response signaling pathway. Nrf2 (NF-E2-related factor 2) and Nrf1 are transcription factors that bind to AREs and activate these genes. The CellSensor ARE-bla Hep G2 cell line contains a beta-lactamase reporter gene under control of the Antioxidant Response Element (ARE) stably integrated into HepG2 cells. The activation of the report gene under culture conditions can be detected by fluorescence intensity. This cell line can be used to screen chemicals in a 1536-well plate format and to identify agonists that induce oxidative stress.
# The ARE-bla cells were dispensed at 2,000 cells/5 ul/well in 1536-well black wall/clear bottom plates using a Multidrop dispenser. After the assay plates were incubated at a 37 C/5% CO2 incubator for 5 hours, 23 nL of compounds dissolved in DMSO, positive controls or DMSO only was transferred to the assay plate by a pin tool. The plates were incubated at 37 C for 16 hours. After 1 uL of LiveBLAzer B/G FRET substrate was added using a Flying Reagent Dispenser, the plates were incubated at room temperature for 2 hours, and fluorescence intensity was measured by an Envision plate reader.
# Potency means the concentration at half of the fitted maximal effect.
SMILES,Potency,activation
Clc1ccc(C(c2ccc(Cl)cc2)C(Cl)(Cl)Cl)cc1,66.8 µM (active),–
CCOC(=O)CC(SP(=S)(OC)OC)C(=O)OCC (configuration not stated),48.6 µM (active),–
CC(C)NC(C)C,–,-1.87% (inactive)
CC(C)(C)c1ccc(O)cc1,–,0.0155% (inactive)
COc1cc(OC)c(OC)cc1C=O,–,-4.98% (inactive)
CC(C)c1cccc(C(C)C)c1O,–,7.56% (inactive)
O=C(O)c1cc(O)c(O)c(O)c1,4.22 µM (active),–
O=C1c2ccccc2C(=O)C1C(=O)C(c1ccccc1)c1ccccc1,61.1 µM (active),–
COP(=S)(OC)Oc1cc(Cl)c(Cl)cc1Cl,24.3 µM (active),–
CC(=O)N1CCN(c2ccc(OC[C@H]3CO[C@](Cn4ccnc4)(c4ccc(Cl)cc4Cl)O3)cc2)CC1,30.6 µM (active),–
CCCC(C)(COC(N)=O)COC(N)=O,–,-3.44% (inactive)
Oc1ccccc1,inactive and 1000 µM (active),–
CN1C[C@H](C(=O)N[C@]2(C)O[C@@]3(O)[C@@H]4CCCN4C(=O)[C@H](Cc4ccccc4)N3C2=O)C=C2c3cccc4[nH]cc(c34)C[C@H]21,37.6 µM (active),–
Nc1ccccc1,–,3.2% (inactive)
NCCc1ccc(O)cc1,–,1.51% (inactive)
COP(=S)(OC)Oc1ccc(SC)c(C)c1,–,12.9% (inactive)
[N-]=[N+]=CC(=O)OC[C@H](N)C(=O)O,–,6.71% (inactive)
O=P1(N(CCCl)CCCl)NCCCO1 (configuration not stated),–,-0.889% (inactive)
Nc1nc(N)nc(NC2CC2)n1,–,0.323% (inactive)
Nc1ccc([As](=O)(O)O)cc1,–,1.37% (inactive)
CCC(C)(C)c1ccc(O)cc1,–,4.26% (inactive)
CCCCCCCCCCCCCCCC(=O)OC(C)C,54.5 µM (active),–
